In PubChem BioAssay (Tox21):
Records with an inconclusive call do not appear. Activity calls are given as the source filed them. Calls come from the whole dose curve.

experiment: qHTS assay to identify small molecule antagonists of the sonic hedgehog signaling (Shh) pathway (AID 1259369); details: NIH/3T3 Gli1-Luc reporter, Shh antagonist, luminescence 24 h; series mostly up to 92.4 µM; activity change, negative = inhibition: at the top concentration; note: nearly all actives have a fitted effect of over 45% in size
Source text: U.S. Tox21 Program National Center for Advancing Translational Sciences [NCATS] NIH Chemical Genomics Center [NCGC] U.S. Environmental Protection Agency [EPA] National Institutes of Environmental Health Sciences [NIEHS] National Toxicology Program [NTP] U.S. Food and Drug Administration [FDA] Tox21 Assay Overview: The sonic hedgehog (Shh) pathway is essential for normal embryonic development. Dysregulation of the Shh pathway can cause severe developmental defects in organs. Therefore chemicals that interfere with the pathway are potential developmental toxicants. A cell line designated 3T3Gli1-Luc (DMB/OARSA/CFSAN/FDA, Laurel, MD), a NIH/3T3 derived clone containing stably integrated Gli1-Luc reporter is used to detect chemical interference of the Shh pathway, by changes in the expression of the firefly Luc gene under the control of the Gli1 transcriptional response element. This cell line was used to screen Tox21 libraries for identifying and prioritizing the potential developmental toxicants that interfere Shh pathway. Conditioned medium-stimulated mode was used to screen for chemicals inhibiting Shh signaling.
Tox21 Assay Protocol Summary: 3T3 Gli1-Luc cells were dispensed at 2,000 per well in 5uL of culture medium into white solid bottom 1536-well plates (Greiner Bio-One, Monroe, NC) using a Multidrop Combi (Thermo Scientific, Waltham, MA) dispenser. The assay plates were incubated at 37 C and 5% CO2 for 4hr, and then 23nL of compounds dissolved in DMSO and positive control were transferred using a Pintool station (Wako, San Diego, CA). The compound transfer was followed by the addition of 1ul conditioned medium or assay buffer using two separate tips of Flying Reagent Dispenser (FRD, Aurora Discovery, San Diego, CA). The assay plates were incubated at 37C and 5% CO2 for 24hr. For luciferase read, 4uL of Amplite Luciferase reporter gene assay reagent (AAT Bioquest, Inc. Sunnyvale, CA) was added to each well of the assay plates using FRD and incubated at room temperature for 30min. The luminescence signal was measured using a ViewLux plate reader (Perkin Elmer, Shelton, CT).
% is set by controls: 0 for no effect and ±100 for the full control effect.

Row | Structure (SMILES) | activity change, negative = inhibition
1 | NS(=O)(=O)c1ccc(NC(=O)CCC(=O)O)cc1 | 31.5% [at 42.5 µM] (inactive)
2 | NCCS | 8.2% [at 42.5 µM] (inactive)
3 | COCCOCCOCCOCCOCCO | 12.3% (inactive)
4 | CCNC(=O)C1CC(C)CCC1C(C)C (stereo not given) | -0.0157% (inactive)
5 | CC(C)CCCCOC(=O)c1ccccc1C(=O)OCCCCC(C)C | 1.85% (inactive)
6 | CC(=O)NCc1c(I)c(NC(C)=O)c(I)c(C(=O)O)c1I | 9.34% [at 42.5 µM] (inactive)
7 | CCCCOCCOC(=O)COc1nc(Cl)c(Cl)cc1Cl | -19.5% (inactive)
8 | O=C(O)c1cc(Cl)cc([N+](=O)[O-])c1Cl | -14.9% (inactive)
9 | O=P(O)(O)OP(=O)(O)O | 9.53% (inactive)
10 | O=S(=O)(O)CCN1CCN(CCO)CC1 | 13.6% (inactive)
11 | CC(=O)c1ccc2c(c1)Cc1ccccc1-2 | -24.4% (inactive)
12 | C=C(C)C(=O)OCCNC(C)(C)C | -3.06% (inactive)
13 | Cc1cccc(C)c1OCC(C)N (stereo not given) | 20.4% [at 42.5 µM] (inactive)
14 | Nc1ccc(S(=O)(=O)Nc2ccc(Cl)nn2)cc1 | 0.728% [at 42.5 µM] (inactive)
15 | Cc1cc(Cl)c(C)cc1Cl | 14.9% (inactive)
16 | Cc1ccccc1OCC(O)CO (stereo not given) | 14.6% [at 42.5 µM] (inactive)
17 | CCOC(=O)[C@H](CCc1ccccc1)N[C@@H](C)C(=O)N1C(=O)N(C)C[C@H]1C(=O)O | 12.8% [at 42.5 µM] (inactive)
18 | COCCOC(=O)C1=C(C)NC(C)=C(C(=O)OC(C)C)C1c1cccc([N+](=O)[O-])c1 (stereo not given) | -19.8% [at 42.5 µM] (inactive)
19 | C=C(C)C(=O)OCC(C)(C)COC(=O)C(=C)C | -5.65% (inactive)
20 | CC(C)C(=O)OCCc1ccccc1 | 8.11% (inactive)

Row | Structure (SMILES) | activity change, negative = inhibition
21 | COC(=O)[C@@H]1[C@H]2C[C@H]3c4[nH]c5ccccc5c4CCN3C[C@@H]2CC[C@@H]1O | -16.9% [at 42.5 µM] (inactive)
22 | CCCCOC(=O)c1ccccc1 | 7.93% (inactive)
23 | CC/C=C\CC1=C(C)CCC1=O | 6.49% (inactive)
24 | C[C@H](CCC(=O)O)[C@H]1CC[C@H]2[C@@H]3C(=O)C[C@@H]4CC(=O)CC[C@]4(C)[C@H]3CC(=O)[C@]12C | 6.34% [at 42.5 µM] (inactive)
25 | OCCN(CCO)c1cccc(Cl)c1 | -12.9% (inactive)
26 | Cc1ccc(S(=O)(=O)O)c(C)c1 | 36.5% (inactive)
27 | C=C(C)C1CCC(C)(O)CC1 (stereo not given) | 14.8% (inactive)
28 | O=Cc1ccc(Cl)c(Cl)c1 | 6.73% (inactive)
29 | O=C1c2ccccc2C(=O)C1c1ccccc1 | 1.39% [at 42.5 µM] (inactive)
30 | COc1nccnc1NS(=O)(=O)c1ccc(N)cc1 | 20.8% [at 42.5 µM] (inactive)
31 | CC(C)CCCC(C)(C)O | 0% (inactive)
32 | FC(F)(F)c1ccccc1-n1ccnc1 | 17.8% [at 42.5 µM] (inactive)
33 | C[Si](C)(C)C | -3.39% (inactive)
34 | CC(=O)c1sc(C)nc1C | 24.9% (inactive)
35 | COC(=O)c1ccccc1C(=O)c1ccc(OCCN2CCCCC2)cc1 | -21.5% [at 42.5 µM] (inactive)
36 | NS(=O)(=O)c1cc2c(cc1Cl)CN(C1CCCCC1)C2=O | -1.98% [at 42.5 µM] (inactive)
37 | C=C1CC/C=C(\C)CC[C@@H]2[C@@H]1CC2(C)C | 0% (inactive)
38 | O=S(=O)(O)c1cc(O)c2ccc(Nc3ccccc3)cc2c1 | 0% (inactive)
39 | C[C@@H](O)[C@H]1C(=O)N2C(C(=O)O)=C(SCCN=CN)C[C@H]12 | 27.7% [at 42.5 µM] (inactive)
40 | OCCCCC(O)CO (stereo not given) | 20% (inactive)
